Results from article PMC11006913.

target: HOXC10 (Homo sapiens, UniProt Q9NYD6 254-340); experiment: PBM; 200 nM protein, PBS; settings: dsDNA, one strand shown
Sequence (Q9NYD6 254-340): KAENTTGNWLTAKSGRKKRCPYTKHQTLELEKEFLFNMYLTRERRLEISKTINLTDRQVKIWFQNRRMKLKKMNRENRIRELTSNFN

Going from ATAACACC to AGAAAAAG, the binding signal falls from 11.1 upbm affinity estimate (log intensity, higher = more binding, comparable within an allelic series) to 10 upbm affinity estimate (log intensity, higher = more binding, comparable within an allelic series).

Compared with GGTCCGCA, CTCAGGAA is higher in binding signal: 10 upbm affinity estimate (log intensity, higher = more binding, comparable within an allelic series) for the first, 10.1 upbm affinity estimate (log intensity, higher = more binding, comparable within an allelic series) for the second.

Compared with AATAATAG, CCTTGCGA is lower in binding signal: 11.5 upbm affinity estimate (log intensity, higher = more binding, comparable within an allelic series) for the first, 10 upbm affinity estimate (log intensity, higher = more binding, comparable within an allelic series) for the second.

First: CGGCCCCG
Second: ATGTGCTA
The binding signal of the first is lower: 10.2 upbm affinity estimate (log intensity, higher = more binding, comparable within an allelic series) for the first, 10.7 upbm affinity estimate (log intensity, higher = more binding, comparable within an allelic series) for the second.

Going from CAGCGCGG to AGGCTTCC, the binding signal rises from 10 upbm affinity estimate (log intensity, higher = more binding, comparable within an allelic series) to 10.1 upbm affinity estimate (log intensity, higher = more binding, comparable within an allelic series).

Going from ATTACAGG to GAAGCTGC, the binding signal falls from 11.1 upbm affinity estimate (log intensity, higher = more binding, comparable within an allelic series) to 10.1 upbm affinity estimate (log intensity, higher = more binding, comparable within an allelic series).

Going from AGCTGGGC to CTCTCCGA, the binding signal falls from 10 upbm affinity estimate (log intensity, higher = more binding, comparable within an allelic series) to 9.99 upbm affinity estimate (log intensity, higher = more binding, comparable within an allelic series).

Going from AGCAGGGC to CCGAACTC, the binding signal falls from 10.1 upbm affinity estimate (log intensity, higher = more binding, comparable within an allelic series) to 9.95 upbm affinity estimate (log intensity, higher = more binding, comparable within an allelic series).

Going from CCCGGGCG to CTCCTCTC, the binding signal falls from 10.1 upbm affinity estimate (log intensity, higher = more binding, comparable within an allelic series) to 10 upbm affinity estimate (log intensity, higher = more binding, comparable within an allelic series).

First: ATATCAGG
Second: GACGATTA
The binding signal of the first is lower: 10.6 upbm affinity estimate (log intensity, higher = more binding, comparable within an allelic series) for the first, 11.2 upbm affinity estimate (log intensity, higher = more binding, comparable within an allelic series) for the second.

Going from AATGCTAT to AGGAGTGG, the binding signal falls from 11 upbm affinity estimate (log intensity, higher = more binding, comparable within an allelic series) to 9.97 upbm affinity estimate (log intensity, higher = more binding, comparable within an allelic series).

First: CTTTCTTC
Second: AACATTAT
The binding signal of the first is lower: 9.98 upbm affinity estimate (log intensity, higher = more binding, comparable within an allelic series) for the first, 11.6 upbm affinity estimate (log intensity, higher = more binding, comparable within an allelic series) for the second.

Going from GCTCCCGA to ATAAAAAG, the binding signal rises from 9.93 upbm affinity estimate (log intensity, higher = more binding, comparable within an allelic series) to 12.1 upbm affinity estimate (log intensity, higher = more binding, comparable within an allelic series).

Going from GCGGTGCC to CTTCGACC, the binding signal falls from 10 upbm affinity estimate (log intensity, higher = more binding, comparable within an allelic series) to 9.95 upbm affinity estimate (log intensity, higher = more binding, comparable within an allelic series).

Going from CCGGTGAC to GACTGGGC, the binding signal falls from 10 upbm affinity estimate (log intensity, higher = more binding, comparable within an allelic series) to 9.98 upbm affinity estimate (log intensity, higher = more binding, comparable within an allelic series).

Going from AATCATCA to ATACTAAT, the binding signal rises from 10.9 upbm affinity estimate (log intensity, higher = more binding, comparable within an allelic series) to 11.3 upbm affinity estimate (log intensity, higher = more binding, comparable within an allelic series).

First: ATAAAGAT
Second: GGCGCAAA
The binding signal of the first is higher: 11.6 upbm affinity estimate (log intensity, higher = more binding, comparable within an allelic series) for the first, 10.1 upbm affinity estimate (log intensity, higher = more binding, comparable within an allelic series) for the second.

Compared with AAAGCGGG, AATGGTCC is higher in binding signal: 9.98 upbm affinity estimate (log intensity, higher = more binding, comparable within an allelic series) for the first, 11 upbm affinity estimate (log intensity, higher = more binding, comparable within an allelic series) for the second.

Going from ATCATACA to AAATAAAA, the binding signal rises from 10.9 upbm affinity estimate (log intensity, higher = more binding, comparable within an allelic series) to 11.9 upbm affinity estimate (log intensity, higher = more binding, comparable within an allelic series).

In the case of CTTAAATA, the binding signal is reported as 10.9 upbm affinity estimate (log intensity, higher = more binding, comparable within an allelic series).

target: HOXC10 (Homo sapiens, UniProt Q9NYD6 254-340, K271E); experiment: PBM; 200 nM protein, PBS; settings: dsDNA, one strand shown
Sequence (Q9NYD6 254-340 K271E): as the sequence (Q9NYD6 254-340) above, with K18E counted along it

Compared with ATAACACC, AGAAAAAG is lower in binding signal: 10.8 upbm affinity estimate (log intensity, higher = more binding, comparable within an allelic series) for the first, 10.1 upbm affinity estimate (log intensity, higher = more binding, comparable within an allelic series) for the second.

GGTCCGCA and CTCAGGAA are the same in binding signal: 10 upbm affinity estimate (log intensity, higher = more binding, comparable within an allelic series) for the first, 10 upbm affinity estimate (log intensity, higher = more binding, comparable within an allelic series) for the second.

Going from AATAATAG to CCTTGCGA, the binding signal falls from 11.2 upbm affinity estimate (log intensity, higher = more binding, comparable within an allelic series) to 10.1 upbm affinity estimate (log intensity, higher = more binding, comparable within an allelic series).

Going from CGGCCCCG to ATGTGCTA, the binding signal rises from 10.1 upbm affinity estimate (log intensity, higher = more binding, comparable within an allelic series) to 10.7 upbm affinity estimate (log intensity, higher = more binding, comparable within an allelic series).

Going from CAGCGCGG to AGGCTTCC, the binding signal rises from 9.95 upbm affinity estimate (log intensity, higher = more binding, comparable within an allelic series) to 10.1 upbm affinity estimate (log intensity, higher = more binding, comparable within an allelic series).

First: ATTACAGG
Second: GAAGCTGC
The binding signal of the first is higher: 10.9 upbm affinity estimate (log intensity, higher = more binding, comparable within an allelic series) for the first, 10 upbm affinity estimate (log intensity, higher = more binding, comparable within an allelic series) for the second.

First: AGCTGGGC
Second: CTCTCCGA
The binding signal of the first is higher: 10 upbm affinity estimate (log intensity, higher = more binding, comparable within an allelic series) for the first, 9.97 upbm affinity estimate (log intensity, higher = more binding, comparable within an allelic series) for the second.

Compared with AGCAGGGC, CCGAACTC is lower in binding signal: 10.1 upbm affinity estimate (log intensity, higher = more binding, comparable within an allelic series) for the first, 10 upbm affinity estimate (log intensity, higher = more binding, comparable within an allelic series) for the second.

Going from CCCGGGCG to CTCCTCTC, the binding signal falls from 10.1 upbm affinity estimate (log intensity, higher = more binding, comparable within an allelic series) to 10 upbm affinity estimate (log intensity, higher = more binding, comparable within an allelic series).

Compared with ATATCAGG, GACGATTA is higher in binding signal: 10.7 upbm affinity estimate (log intensity, higher = more binding, comparable within an allelic series) for the first, 11.1 upbm affinity estimate (log intensity, higher = more binding, comparable within an allelic series) for the second.

Compared with AATGCTAT, AGGAGTGG is lower in binding signal: 10.9 upbm affinity estimate (log intensity, higher = more binding, comparable within an allelic series) for the first, 9.99 upbm affinity estimate (log intensity, higher = more binding, comparable within an allelic series) for the second.

Compared with CTTTCTTC, AACATTAT is higher in binding signal: 10.1 upbm affinity estimate (log intensity, higher = more binding, comparable within an allelic series) for the first, 11.3 upbm affinity estimate (log intensity, higher = more binding, comparable within an allelic series) for the second.

First: GCTCCCGA
Second: ATAAAAAG
The binding signal of the first is lower: 10.1 upbm affinity estimate (log intensity, higher = more binding, comparable within an allelic series) for the first, 11.5 upbm affinity estimate (log intensity, higher = more binding, comparable within an allelic series) for the second.

GCGGTGCC and CTTCGACC are the same in binding signal: 10 upbm affinity estimate (log intensity, higher = more binding, comparable within an allelic series) for the first, 10 upbm affinity estimate (log intensity, higher = more binding, comparable within an allelic series) for the second.

CCGGTGAC and GACTGGGC are the same in binding signal: 10 upbm affinity estimate (log intensity, higher = more binding, comparable within an allelic series) for the first, 10 upbm affinity estimate (log intensity, higher = more binding, comparable within an allelic series) for the second.

Going from AATCATCA to ATACTAAT, the binding signal rises from 10.9 upbm affinity estimate (log intensity, higher = more binding, comparable within an allelic series) to 11.2 upbm affinity estimate (log intensity, higher = more binding, comparable within an allelic series).

Compared with ATAAAGAT, GGCGCAAA is lower in binding signal: 11.1 upbm affinity estimate (log intensity, higher = more binding, comparable within an allelic series) for the first, 10.1 upbm affinity estimate (log intensity, higher = more binding, comparable within an allelic series) for the second.

First: AAAGCGGG
Second: AATGGTCC
The binding signal of the first is lower: 10.1 upbm affinity estimate (log intensity, higher = more binding, comparable within an allelic series) for the first, 10.9 upbm affinity estimate (log intensity, higher = more binding, comparable within an allelic series) for the second.

First: ATCATACA
Second: AAATAAAA
The binding signal of the first is lower: 10.8 upbm affinity estimate (log intensity, higher = more binding, comparable within an allelic series) for the first, 11.1 upbm affinity estimate (log intensity, higher = more binding, comparable within an allelic series) for the second.

CTTAAATA was tested, and the binding signal was 10.7 upbm affinity estimate (log intensity, higher = more binding, comparable within an allelic series).
